Results filed as inconclusive are left out. Calls of active or inactive are those of the source. The call rests on the fitted dose curve; in most records, active means well fitted inhibition curve with a large enough effect; inconclusive means small, poorly fitted or top-dose-only effect; inactive means flat fitted curve, though single readings scatter.
Assays:
Experiment in all cases: qHTS profiling for inhibitors of Plasmodium falciparum proliferation (AID 504749); further: nearly all actives have a fitted effect of over 60% in size
Conditions in all cases: P. falciparum in erythrocytes, SYBR Green DNA, 72 h; series mostly up to 28.7 µM
CP266 = tested on: CP266
Outline: (§1)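 P. falciparum-infected erythrocytes (0.3% parasitemia, 2.5% hematocrit final) were exposed to compounds for 72 h at 37 C in 5% CO2, then lysed with SYBR Green buffer overnight at room temperature; parasite DNA fluorescence was normalized to artemisinin and DMSO controls.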

CP268 = tested on: CP268
Outline: as §1

CP269 = tested on: CP269
Outline: as §1

CP286 = tested on: CP286
Outline: as §1

CP291 = tested on: CP291
Outline: as §1

CP297 = tested on: CP297
Outline: as §1

CP305 = tested on: CP305
Outline: as §1

CP315 = tested on: CP315
Outline: as §1

CP325 = tested on: CP325
Outline: as §1

CP329 = tested on: CP329
Outline: as §1

CP335 = tested on: CP335
Outline: as §1

DFO2036 = tested on: DFO2036
Outline: as §1

DIV14 = tested on: DIV14
Outline: as §1

DIV17 = tested on: DIV17
Outline: as §1

DIV30 = tested on: DIV30
Outline: as §1

ECU = tested on: ECU
Outline: as §1

FAB9 = tested on: FAB9
Outline: as §1

GB4 = tested on: GB4
Outline: as §1

JCK = tested on: JCK
Outline: as §1

N140 = tested on: N140
Outline: as §1

P93_24 = tested on: P93_24
Outline: as §1

P94_40 = tested on: P94_40
Outline: as §1

PAD = tested on: PAD
Outline: as §1

PC15 = tested on: PC15
Outline: as §1

PC26 = tested on: PC26
Outline: as §1

PC49 = tested on: PC49
Outline: as §1

SC27B = tested on: SC27B
Outline: as §1

TAB109 = tested on: TAB109
Outline: as §1

TAB113 = tested on: TAB113
Outline: as §1

TAB165 = tested on: TAB165
Outline: as §1

W2 = tested on: W2
Outline: as §1

Measured: Potency

CC(C)(O)c1ccccc1CC[C@H](SCC1(CC(=O)O)CC1)c1cccc(/C=C/c2ccc3ccc(Cl)cc3n2)c1
inactive: all assays above

Reference: PubChem BioAssay (NCATS)
